Out of some 5,500 compounds screened, about 2,000 (36%) were called active. Roughly 18% stayed inconclusive and do not appear here. Rule as the data show it: active = normalized growth mostly below about 0.91 (no sharp cut-off); inconclusive = no clear call, values can overlap the other calls; inactive = mostly above about 0.92. The list shows a part of the results.
Test: chemical genetic growth profiling, strain panel (AID 1159580);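 also: tested at 20 µM; growth read once vehicle control cultures reached saturation at 30 °C; 1 = growth at the plate median or of vehicle wells; lower values mean less growth of the strain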
Settings: S. cerevisiae deletion strains, growth OD
[1] = locus YHR030C, strain SLT2, hits give low values
[2] = locus YHR079C, strain IRE1, hits give low values
[3] = locus YJL095W, strain BCK1, hits give low values
[4] = locus YJR066W, strain TOR1, hits give low values
[5] = locus YLR113W, strain HOG1, hits give low values
[6] = locus YNL183C, strain NPR1, hits give low values
[7] = locus YOR231W, strain MKK1, hits give low values

Measured: normalized growth

CCOC(=O)Nc1nc2ccccc2[nH]1
inactive: locus YAL021C, strain ccr4, hits give low values 0.936 | locus YAL026C, strain drs2, hits give low values 0.977 | locus YAL030W, strain snc1, hits give low values 0.96 | locus YBL061C, strain skt5, hits give low values 0.982 | locus YBR009C, strain hhf1, hits give low values 0.967 | locus YBR023C, strain chs3, hits give low values 0.995 | locus YBR171W, strain sec66, hits give low values 0.965 | locus YBR231C, strain swc5, hits give low values 0.988 | locus YBR279W, strain paf1, hits give low values 0.991 | locus YCL011C, strain gbp2, hits give low values 0.979 | locus YCL016C, strain dcc1, hits give low values 0.995 | locus YCL061C, strain MRC1, hits give low values 0.992 | locus YCL069W, strain vba3, hits give low values 0.992 | locus YCR088W, strain abp1, hits give low values 0.99 | locus YDL005C, strain med2, hits give low values 0.994 | locus YDL040C, strain nat1, hits give low values 0.994 | locus YDR001C, strain nth1, hits give low values 0.97 | locus YDR069C, strain doa4, hits give low values 0.902 | locus YDR137W, strain rgp1, hits give low values 0.865 | locus YDR159W, strain sac3, hits give low values 0.979 | locus YDR195W, strain ref2 1.13 | locus YDR297W, strain sur2, hits give low values 0.964 | locus YDR334W, strain swr1, hits give low values 0.947 | locus YDR335W, strain msn5, hits give low values 0.989 | locus YDR392W, strain spt3, hits give low values 0.972 | locus YEL003W, strain gim4, hits give low values 0.972 | locus YEL037C, strain rad23, hits give low values 0.984 | locus YEL061C, strain CIN8 (second series), hits give low values 0.983 | locus YER015W, strain faa2, hits give low values 0.972 | locus YER016W, strain bim1, hits give low values 0.994 | locus YER111C, strain swi4, hits give low values 0.991 | locus YER155C, strain BEM2 (second series), hits give low values 0.977 | locus YFR010W, strain ubp6, hits give low values 0.937 | locus YGL167C, strain pmr1, hits give low values 0.984 | locus YGL173C, strain kem1, hits give low values 0.953 | locus YGL227W, strain vid30, hits give low values 0.986 | locus YGL240W, strain doc1, hits give low values 0.941 | locus YGL253W, strain hxk2, hits give low values 0.982 | locus YHR013C, strain ard1, hits give low values 0.956 | locus YHR027C, strain rpn1, hits give low values 0.962 | [1] 0.969 | [2] 0.976 | locus YHR142W, strain chs7, hits give low values 0.986 | locus YJL092W, strain hpr5, hits give low values 0.999 | locus YJL095W, strain BCK1 (second series), hits give low values 0.975 | [3] 0.987 | locus YJL115W, strain asf1, hits give low values 0.961 | locus YJL129C, strain trk1, hits give low values 1.03 | locus YJL154C, strain vps35, hits give low values 0.982 | locus YJL164C, strain tpk1, hits give low values 0.986 | locus YJL166W, strain qcr8, hits give low values 0.977 | locus YJL187C, strain SWE1, hits give low values 0.988 | [4] 0.923 | locus YKL160W, strain elf1, hits give low values 0.985 | locus YKR026C, strain gcn3, hits give low values 0.996 | locus YKR091W, strain srl3, hits give low values 0.987 | locus YLL001W, strain dnm1, hits give low values 0.987 | locus YLL026W, hits give low values 0.974 | locus YLL041C, strain sdh2, hits give low values 0.978 | locus YLR027C, strain aat2, hits give low values 0.985 | [5] 1.03 | locus YLR221C, strain rsa3, hits give low values 0.988 | locus YLR258W, strain gsy2, hits give low values 0.984 | locus YLR262C, strain YPT6 (second series), hits give low values 0.933 | locus YLR320W, strain mms22, hits give low values 0.966 | locus YLR342W, strain FKS1, hits give low values 0.988 | locus YLR357W, strain rsc2, hits give low values 0.92 | locus YLR370C, strain arc18, hits give low values 0.986 | locus YLR384C, strain iki3, hits give low values 0.978 | locus YML120C, strain ndi1, hits give low values 0.998 | locus YMR058W, strain fet3, hits give low values 0.968 | locus YMR125W, strain sto1, hits give low values 1 | locus YMR129W, hits give low values 0.981 | locus YMR205C, strain PFK2, hits give low values 0.904 | locus YMR231W, strain pep5, hits give low values 0.989 | locus YNL071W, strain lat1, hits give low values 0.985 | [6] 0.942 | locus YNL209W, strain ssb2, hits give low values 0.971 | locus YNL248C, strain rpa49, hits give low values 0.998 | locus YNL322C, strain KRE1 (second series), hits give low values 0.983 | locus YNR049C, strain mso1, hits give low values 0.983 | locus YOR001W, strain rrp6, hits give low values 0.97 | locus YOR070C, strain gyp1, hits give low values 0.983 | locus YOR080W, strain dia2, hits give low values 0.971 | locus YOR083W, strain WHI5, hits give low values 0.974 | locus YOR106W, strain vam3, hits give low values 0.927 | [7] 0.954 | locus YOR265W, strain rbl2, hits give low values 0.987 | locus YOR270C, strain vph1, hits give low values 0.868 | locus YOR290C, strain snf2, hits give low values 0.895 | locus YPL051W, strain arl3, hits give low values 0.987 | locus YPL078C, strain atp4, hits give low values 0.986 | locus YPL106C, strain sse1, hits give low values 0.956 | locus YPL240C, strain hsp82, hits give low values 0.991 | locus YPL256C, strain CLN2, hits give low values 0.987

O=C(Nc1ccc(Cl)cc1)OCCSc1nc2ccccc2s1
inactive: locus YAR019C, strain CDC15, hits give low values 0.987 | locus YBL105C, strain PKC1, hits give low values 0.973 | locus YBR135W, strain CKS1, hits give low values 0.979 | locus YBR136W, strain MEC1, hits give low values 0.976 | locus YBR160W, strain CDC28, hits give low values 0.979 | locus YDL017W, strain CDC7, hits give low values 0.983 | locus YDL028C, strain MPS1, hits give low values 0.982 | locus YDL101C, strain DUN1, hits give low values 0.985 | locus YDL108W, strain KIN28, hits give low values 0.978 | locus YDL132W, strain cdc53, hits give low values 0.979 | locus YDL214C, strain PRR2, hits give low values 0.883 | locus YDR052C, strain DBF4, hits give low values 0.994 | locus YDR054C, strain cdc34, hits give low values 0.973 | locus YDR226W, strain ADK1, hits give low values 0.987 | locus YDR477W, strain SNF1, hits give low values 0.959 | locus YER123W, strain YCK3, hits give low values 0.887 | locus YER133W, strain GLC7, hits give low values 0.93 | locus YFL009W, strain cdc4, hits give low values 0.981 | locus YFL029C, strain CAK1, hits give low values 0.975 | locus YFR003C, strain YPI1, hits give low values 0.977 | locus YFR019W, strain FAB1, hits give low values 0.848 | locus YFR028C, strain CDC14, hits give low values 0.975 | locus YGR040W, strain KSS1, hits give low values 0.929 | locus YGR052W, strain FMP48, hits give low values 0.911 | locus YGR092W, strain DBF2, hits give low values 0.928 | [2] 0.902 | locus YHR082C, strain KSP1, hits give low values 0.86 | locus YHR205W, strain SCH9, hits give low values 0.695 | locus YIL147C, strain SLN1, hits give low values 0.988 | [3] 0.845 | locus YJL128C, strain PBS2, hits give low values 0.944 | locus YJL157C, strain FAR1, hits give low values 0.894 | locus YJR016C, strain ILV3, hits give low values 0.985 | locus YJR066W, strain TOR1 (second series), hits give low values 0.811 | [4] 0.833 | locus YKL048C, strain ELM1, hits give low values 1.01 | locus YKL067W, strain YNK1, hits give low values 0.901 | locus YKL101W, strain HSL1, hits give low values 0.952 | locus YKL193C, strain SDS22, hits give low values 0.983 | locus YKL203C, strain TOR2, hits give low values 0.987 | locus YLR133W, strain CKI1, hits give low values 0.93 | locus YLR403W, strain SFP1, hits give low values 0.899 | locus YML070W, strain DAK1, hits give low values 0.894 | locus YMR001C, strain CDC5, hits give low values 0.976 | locus YMR205C, strain PFK2 (second series), hits give low values 0.95 | locus YMR277W, strain FCP1, hits give low values 0.979 | locus YNL006W, strain LST8, hits give low values 0.991 | locus YNL020C, strain ARK1, hits give low values 0.929 | locus YNL161W, strain CBK1, hits give low values 0.985 | [6] 0.846 | locus YNL207W, strain RIO2, hits give low values 0.983 | locus YNL222W, strain SSU72, hits give low values 0.976 | locus YNL307C, strain MCK1 (second series), hits give low values 0.909 | locus YOL078W, strain AVO1, hits give low values 0.977 | locus YOL136C, strain PFK27, hits give low values 0.902 | locus YOR061W, strain CKA2, hits give low values 0.928 | locus YOR119C, strain RIO1, hits give low values 0.984 | [7] 0.931 | locus YOR329C, strain SCD5, hits give low values 0.987 | locus YPL031C, strain PHO85, hits give low values 0.955 | locus YPL153C, strain RAD53, hits give low values 0.95 | locus YPL204W, strain HRR25, hits give low values 0.922 | locus YPL209C, strain IPL1, hits give low values 0.982 | locus YPR025C, strain CCL1, hits give low values 0.977 | locus YPR106W, strain ISR1, hits give low values 0.984 | locus YPR111W, strain DBF20, hits give low values 0.972 | strain NNK1, hits give low values 0.988 | strain TSCII, hits give low values 0.979
active: [1] 0.757 | [5] 0.859

— PubChem BioAssay AID1159580 (chemical genetic matrix, 2015)
